According to PubChem BioAssay (NCATS):
Inconclusive results are not listed. A call without a number means that no potency is given here. The source made the active and inactive calls. The call rests on the fitted dose curve; in most records, active means well fitted cell-killing curve with a large enough effect; inconclusive means small, poorly fitted or top-dose-only effect; inactive means flat fitted curve, though single readings scatter.

assay: qHTS of pediatric cancer cell lines to identify multiple opportunities for drug repurposing: Primary screen for DAOY cells (AID 1347090); conditions: DAOY medulloblastoma viability, CellTiter-Glo luminescence, 48 h; series mostly up to 46 µM; further: nearly all actives have a fitted effect of over 55% in size
Method in brief: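 Eight- or eleven-point concentration series, 48 h treatment at 37 degrees C in growth media; readout CellTiter-Glo luminescence. Potency and efficacy were taken from the concentration-response curves.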
Potency means the concentration at half of the fitted maximal effect.

SMILES	Potency
O=C(O)c1ccccc1C(=O)Nc1ccc(-c2ccccc2)cc1	inactive
CCc1ccc(C=C2SC(=S)NC2=O)cc1	inactive
CC=CC(=O)N(CC)c1ccccc1C	inactive
Cc1cnc(C(=O)O)c[n+]1[O-]	inactive
C[C@]12CC[C@@H]3c4ccc(O)cc4CC[C@H]3[C@H]1C[C@@H](O)[C@H]2O	inactive
O=c1ccn([C@@H]2O[C@H](CO)[C@H](O)[C@H]2O)c(=O)[nH]1	inactive
COc1cc2c(cc1OC)CN(CCc1ccc(NC(=O)c3cc(OC)c(OC)cc3NC(=O)c3cnc4ccccc4c3)cc1)CC2	inactive
O=C1C[C@@H](c2ccc(O)cc2)Oc2cc(O)cc(O)c21	inactive
NS(=O)(=O)c1cccc2c1C(=O)c1cccc(O)c1C2=O	0.935 µM (active)
C[C@]12CC[C@@H]3c4ccc(O)cc4C[C@@H](CCCCCCCCCS(=O)CCCC(F)(F)C(F)(F)F)[C@H]3[C@H]1CC[C@H]2O (stereo partly specified)	inactive
N#CC(=C(N)Sc1ccccc1N)C(C#N)=C(N)Sc1ccccc1N	23.5 µM (active)
CC(C)(C(=O)NCC(F)(F)C(F)(F)F)C(=O)N[C@@H]1C(=O)Nc2ccccc2-c2ccccc21	18.7 µM (active)
CCCCCCCCCCCC1=C(O)C(=O)C=C(O)C1=O	0.935 µM (active)
C=C1C(=O)OC(CCCCCCCC)C1C(=O)O (stereo unspecified)	inactive
CCc1ccc(OCc2ccccc2C(=O)Nc2ccc3nc(C)cc(N)c3c2)cc1	11.8 µM (active)
C[C@H]1[C@H](NC(=O)C(=NOC(C)(C)C(=O)O)c2csc(N)n2)C(=O)N1S(=O)(=O)O	inactive
